Bioassay records (PubChem)
D2 ag-1: agonists of human D2 dopamine receptor; P14416; HEK293 T-REx D2 cells, calcium flux agonist mode; activation, % at 2 µM; 340,000 tested, 0.53% active; AID 485358;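 active = activation over 3 SD above normal in the single-dose calcium agonist read, cut at about 30% in these data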; note: 0% is about no effect
Target sequence (P14416 whole entry, looked up): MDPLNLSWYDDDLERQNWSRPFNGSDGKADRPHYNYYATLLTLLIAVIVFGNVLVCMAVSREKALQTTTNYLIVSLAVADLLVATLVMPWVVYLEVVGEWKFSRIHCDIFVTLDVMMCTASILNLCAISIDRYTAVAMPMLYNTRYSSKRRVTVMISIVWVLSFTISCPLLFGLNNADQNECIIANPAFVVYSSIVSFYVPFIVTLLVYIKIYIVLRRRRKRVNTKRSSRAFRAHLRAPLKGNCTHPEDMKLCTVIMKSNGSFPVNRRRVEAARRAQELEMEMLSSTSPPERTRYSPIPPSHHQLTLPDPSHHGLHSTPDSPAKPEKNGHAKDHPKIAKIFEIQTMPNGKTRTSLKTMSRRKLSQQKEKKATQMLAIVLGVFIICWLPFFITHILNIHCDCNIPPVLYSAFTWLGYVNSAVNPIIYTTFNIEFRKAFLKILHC
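Calcium-flux readout, 1 cycle/sec over 180 s following compound pin transfer, in inducible HEK293 Trex D2 cells (force-coupled); dopamine controls included. Positive calcium responses during this window marked compounds as potential agonists.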
D2 PAM-1: human D2 receptor positive allosteric modulation; P14416; DiscoveRx D2 beta-arrestin cells, luminescence, 90 min; 100% = 57 uM dopamine signal; potentiation, % (test concentration not listed); 360,000 tested, 0.23% active; in the data active = potentiation above about 50%
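D2 cells co-treated with compound plus 50 nM dopamine (EC20) for 90 min at 37 deg C to detect potentiation. Beta-arrestin recruitment was read as enzyme-fragment luminescence after 1 h at ambient temperature. Full response was set by 57 uM dopamine.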
D2 ag-2: activates the human D2 dopamine receptor; activation, % (no concentration beside the values); DiscoveRx PathHunter D2 beta-arrestin, luminescence, 90 min; 100% = 57 uM dopamine signal; 360,000 tested, 0.084% active; P14416; in the data active = activation above about 40%
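DiscoveRx PathHunter D2 beta-arrestin cells (2,100/well) attached overnight, then compound-stimulated 90 min at 37 C in HBSS/10 mM HEPES/0.1% Tween-20 buffer; beta-galactosidase complementation read by luminescence after 1 h at ambient temperature. Dopamine 57 uM final (EC100) as control.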
D2 antag: D2 dopamine receptor (human) antagonism; P14416; HEK293 TREx D2 cells, calcium flux, dopamine EC80; inhibition, % at 10 µM; 340,000 tested, 2% active; in the data active = inhibition above about 30%; inactive = below that, where a call was filed; note: 0% is about no effect
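Overnight-induced (tetracycline, 30 C) HEK293 T-REx cells carrying force-coupled D2 receive a no-wash calcium dye, then compound, then EC80 dopamine at 180 s; signals are read kinetically throughout.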
D2 PAM-2: positively modulates the human D2 dopamine receptor allosterically; P14416; HEK293 T-REx D2, calcium flux, EC20 dopamine potentiation; potentiation, % at 10 µM; 340,000 tested, 0.34% active;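 active = potentiation over 3 SD above the plate norm, cut at about 30% in these data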; note: 0% is about no effect
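Potentiation of an EC20 dopamine calcium response is measured in a force-coupled, tetracycline-inducible Hek293 Trex D2 line. Compound-only kinetic reads over 180 s flag agonists before dopamine addition.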
Starred values were filed as active, the others as inactive. Hits are enriched below; roughly 2.4% of the tested compounds scored in any of these assays.

Results for CCOc1ccc(NC(=O)Cn2cc(C(=O)c3ccc(CC)cc3)c(=O)c3ccc(C)nc32)cc1 ?
D2 ag-1: 0.4; D2 PAM-2: 17.1

How did COc1ccc([N+](=O)[O-])cc1NC(=O)C(C)OC(=O)CN1C(=O)C2CC=CCC2C1=O (stereo unspecified) do in these assays?
D2 ag-1: 0.1; D2 PAM-1: -1.9; D2 ag-2: -0.7; D2 antag: -10.6; D2 PAM-2: -11.1

Results for Cc1ccccc1OCC(=O)Nc1ccccc1OCc1cc(=O)n2ccccc2n1 ?
D2 ag-1: -0.6; D2 PAM-2: 8.3

How did COc1ccc(-n2nc([N+](=O)[O-])c(=NCc3ccc4c(c3)OCO4)n2O)cc1 do in these assays?
D2 ag-1: -0.7; D2 PAM-1: 121.8*; D2 ag-2: inconclusive; D2 antag: -1.4; D2 PAM-2: -12.3

How did NC(=O)C1(N2CCCCC2)CCN(CC(=O)Nc2cc(Cl)ccc2Cl)CC1 do in these assays?
D2 ag-1: 0.4; D2 PAM-1: -10.6; D2 ag-2: -1.4; D2 antag: 43.4*; D2 PAM-2: -24.8

What do the screens show for `Cc1ccccc1NCC(=O)N/N=C/C(Br)=C/c1ccccc1`?
D2 ag-1: -0.5; D2 PAM-1: -8.2; D2 ag-2: -0.1; D2 antag: -6.5; D2 PAM-2: 32.5*

How did O=C(c1ccc(F)cc1)N1CCCC(N2CCN(Cc3ccc4c(c3)OCO4)CC2)C1 (stereo unspecified) do in these assays?
D2 ag-1: 3.6; D2 PAM-1: -23.7; D2 ag-2: -4.1; D2 antag: -32.4; D2 PAM-2: -12.7

How did CCOC(=O)c1sc(NC(=O)c2ccc(Cl)s2)cc1C do in these assays?
D2 ag-1: 0.0; D2 PAM-1: -6.7; D2 ag-2: -7.3; D2 antag: 0.7; D2 PAM-2: -12.6

What do the screens show for `COc1ccc2oc(=O)c(C(=O)NCCc3c(C)[nH]c4ccc(Br)cc34)cc2c1`?
D2 ag-1: -0.1; D2 PAM-2: 3.6

How did C=CCNC(=O)c1cc(Cl)ccc1Cl do in these assays?
D2 ag-1: -0.1; D2 PAM-1: -3.9; D2 ag-2: -0.3; D2 antag: -15.2; D2 PAM-2: 32.7*

What do the screens show for `O=C(COC(=O)c1ccc(O)cc1)Nc1ccc(OC(F)F)cc1`?
D2 ag-1: 1.9; D2 PAM-1: 1.3; D2 ag-2: -0.7; D2 antag: 31.8*; D2 PAM-2: 0.8

How did COc1ccc(C2C(=O)N(C3CCC(C)CC3)CC(=O)N2Cc2ccc(C)cc2)cc1OC (stereo unspecified) do in these assays?
D2 ag-1: 0.9; D2 PAM-2: -7.0

Results for COC(=O)c1ccc(NC(=O)CC2C(=O)N(c3ccccc3)C(=O)N2Cc2ccc(F)cc2)cc1 (stereo unspecified) ?
D2 ag-1: 1.1; D2 PAM-2: -9.7

How did COc1ccc([N+](=O)[O-])cc1NC(=S)NC(NC(=O)C(c1ccccc1)c1ccccc1)C(Cl)(Cl)Cl (stereo unspecified) do in these assays?
D2 ag-1: -0.1; D2 PAM-1: -23.2; D2 ag-2: 1.4; D2 antag: 71.3*; D2 PAM-2: -19.0

Results for Cc1nc2cc(NC(=O)c3cccc(S(C)(=O)=O)c3)ccc2o1 ?
D2 ag-1: 0.4; D2 PAM-1: -5.9; D2 ag-2: -0.6; D2 antag: 33.4*; D2 PAM-2: -16.9

What do the screens show for `CCOC(=O)c1sc(NC(=O)CSc2n[nH]c(-c3ccccc3)n2)c(C#N)c1C`?
D2 ag-1: 1.0; D2 PAM-1: 13.9; D2 ag-2: 0.3; D2 antag: 38.7*; D2 PAM-2: 2.2

How did CN(CCOc1ccccc1)CCOc1ccccc1 do in these assays?
D2 ag-1: -1.0; D2 PAM-1: -14.2; D2 ag-2: -1.4; D2 antag: 37.1*; D2 PAM-2: -46.6

Results for CCn1c(C(=O)NCc2ccccc2OC)cc2sccc21 ?
D2 ag-1: -0.3; D2 PAM-2: 26.2

How did N#C/C(=C\c1ccc(N2CCOCC2)o1)C(=O)Nc1ccc(O)cc1 do in these assays?
D2 ag-1: 17.1; D2 PAM-1: -12.6; D2 ag-2: -7.8; D2 antag: -0.6; D2 PAM-2: 12.1

How did CC1CCCC(C)N1C(=O)c1ccc(S(=O)(=O)NCc2ccco2)cc1 (stereo unspecified) do in these assays?
D2 ag-1: -2.9; D2 PAM-1: -6.2; D2 ag-2: -0.3; D2 antag: 36.7*

What do the screens show for `COc1ccc2[nH]cc(CCN=C(NC(=O)c3ccccc3F)Nc3nc(C)cc(C)n3)c2c1`?
D2 ag-1: -0.9; D2 PAM-2: 23.3

How did CC(C)(C)OC(=O)N1CCC[C@H]1C(=O)Nc1ccc(C#N)cc1 do in these assays?
D2 ag-1: 0.3; D2 PAM-1: -6.0; D2 ag-2: -5.2; D2 antag: 62.7*; D2 PAM-2: -7.5

How did O=C(ONC1=NCCCCC1)c1ccc(Cl)cc1 do in these assays?
D2 ag-1: 0.6; D2 PAM-1: inconclusive; D2 ag-2: inconclusive; D2 antag: 7.2; D2 PAM-2: 4.7

Results for CC(C)(C)n1nc2c(c1NC(=O)Cc1ccc(F)cc1)CSC2 ?
D2 ag-1: 0.6; D2 PAM-1: -8.0; D2 ag-2: -6.5; D2 antag: 34.7*; D2 PAM-2: 3.3

Results for N=c1sccn1CC(=O)NCCc1ccc(Cl)cc1Cl ?
D2 ag-1: -0.3; D2 PAM-1: -23.9; D2 ag-2: -3.4; D2 antag: 39.0*; D2 PAM-2: -8.8

Results for Cc1ccc(NC(=O)CS(=O)CC(=O)NC2CCN(Cc3ccccc3)CC2)c(C)c1 (stereo unspecified) ?
D2 ag-1: -1.2; D2 PAM-1: -20.7; D2 ag-2: -2.3; D2 antag: 9.3; D2 PAM-2: -1.7

What do the screens show for `COC(=O)CSc1nnc(-c2ccc(S(=O)(=O)NCc3cccs3)cc2)o1`?
D2 ag-1: -0.4; D2 PAM-1: -7.7; D2 ag-2: -1.2; D2 antag: -0.1; D2 PAM-2: -9.9

How did CCc1ccc(NC(=O)C(=O)NCCc2csc(-c3cccc(F)c3)n2)cc1 do in these assays?
D2 ag-1: -0.1; D2 PAM-2: 10.6

How did Cc1oc(-c2ccc(C(=O)N(C)Cc3ccccc3)cc2)nc1CN1CCc2ccccc21 do in these assays?
D2 ag-1: 1.8; D2 PAM-2: 2.7

Results for CC(=O)c1ccc(NC(=O)c2cn(-c3ccccc3)nc2-c2ccncc2)cc1 ?
D2 ag-1: 0.2; D2 PAM-1: -23.6; D2 ag-2: -2.9; D2 antag: -3.3; D2 PAM-2: 34.8*

What do the screens show for `CC(C)Cn1cc(NC(=O)NCc2cccc(Cl)c2)c2ccccc2c1=O`?
D2 ag-1: -0.8; D2 PAM-2: 0.1
